Source: PubChem BioAssay AID624450 (Southern Research Specialized Biocontainment Screening …, 2012)
Unmarked numbers belong to inactive results. How the calls were made is not given here.

Experiment: Vero 76 cell cytotoxicity, cytotoxicity control for VEEV inhibitor project, set 7 (AID 624450)
Conditions: Vero 76 cell viability, cytotoxicity counter-screen; series mostly up to 25 µM; viability: at the top concentration

SMILES | viability
CCN1CCN(Cc2nc3ccc(C(=O)O)cc3c(=O)n2-c2ccccc2)CC1 | 87.7%
O=c1c2cc([N+](=O)[O-])ccc2nc(CN2CCNCC2)n1-c1ccsc1 | 84.1%
CCN1CCN(Cc2nc3ccc([N+](=O)[O-])cc3c(=O)n2-c2ccccc2F)CC1 | 78.8%
COc1ccc(-n2c(CN3CCNCC3)nc3ccc([N+](=O)[O-])cc3c2=O)cc1 | 85.9%
COc1cccc(-n2c(CN3CCNCC3)nc3ccc([N+](=O)[O-])cc3c2=O)c1 | 84.9%
CCN1CCN(Cc2nc3ccc([N+](=O)[O-])cc3c(=O)n2C)CC1 | 85.9%
COc1ccccc1-n1c(CN2CCNCC2)nc2ccc([N+](=O)[O-])cc2c1=O | 75.6%
